Experimental findings from PubChem BioAssay (NCATS) are described below.

Results filed as inconclusive are left out. Calls of active or inactive are those of the source. Calls come from the whole dose curve; as a rule, active = well fitted cell-killing curve with a large enough effect; inconclusive = small, poorly fitted or top-dose-only effect; inactive = flat fitted curve, though single readings scatter.

The assay is described as follows: Cell Viability - LYMP2-025 (AID 976).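 Note: cells exposed to compound for 24 h at 37 °C.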 Conditions: LYMP2-025 lymphoblastoid cell viability; series mostly up to 92.2 µM. An excerpt: NIH Chemical Genomics Center [NCGC]
NIH Molecular Libraries Screening Centers Network [MLSCN]
National Institutes of Environmental Health Sciences [NIEHS]
National Toxicology Program [NTP]
We have developed a 1536-well cell-based assay for quantitative high throughput screening (qHTS) against a number of cell lines to determine in vitro cytotoxicity of small molecules. This particular assay uses a human lymphoblastoid cell line (LYMP2-025) purchased from Coriell Institute for Medical Research.
NCGC Assay Protocol Summary:
The CellTiter-Glo luminescent cell viability assay (Promega) is a homogeneous method to measure the number of viable cells in culture. The end point readout of this assay is based on quantitation of intracellular ATP, an indicator of metabolic activity, using the luciferase reaction. Luciferase catalyzes the oxidation of beetle Luciferin to oxyluciferin and light in the presence of ATP. The luminescent signal is proportional to amount of ATP present.
Using the CellTiter-Glo luminescent cell viability assay, the amount of cellular ATP was measured in the lymphoblastoid cell line with complete culture medium following compound treatment for 24 hours. The assay was performed in opaque white Kalypsys 1536-well plates. In the screen, tetraoctylammonium bromide was used as positive control. Library compounds were measured for their ability to cause acute toxicity in the cell line, as reflected by a decrease in intracellular ATP levels, in a concentration-dependent manner. […] AC50 values were determined from concentration-response data modeled with the standard Hill equation.
qHTS protocol for CellTiter Glo lymphoblastoid cellular assay
[Step] [Parameter] [Value] [Description]
1. Reagent; 5 uL; 2500 lymphoblastoid cells/well
2. Time; 5 hr; 37 C incubation
4. Controls; 23 nL; Tetraoctylammonium bromide 6.4pM to 92 uM
5. Time; 24 hr; 37 C incubation
6. Reagent; 5 uL; CellTiter Glo reagent
7. Time; 30 min; Room Temperature
8. Detection; Luminescence; Viewlux plate reader
Keywords: cell viability, cytotoxicity, lymphoblastoid cell line, luminescence, NTPHTS, NTPHTS_NCGC, NIEHS, DSSTox, MLSMR, MLSCN, NIH Roadmap, qHTS, NCGC
For the compound `Cc1c(N(C)C)c(=O)n(-c2ccccc2)n1C`, the result was inactive.

Take `CCCCCC(N)=O`: the compound was called inactive.

With `CC(=O)NS(=O)(=O)c1ccc(N)cc1`, the compound was called inactive.

Regarding `CC1CC(OC(=O)c2ccccc2O)CC(C)(C)C1` (stereo unspecified), the result was inactive.

As to `CCN(CC)C(=O)c1cccc(C)c1`, the outcome was inactive.

Consider `CCCC(O)C(CC)CO` (stereo unspecified), for which the compound was called inactive.

`FC(F)(F)C(Cl)Br` (stereo unspecified): the result was inactive.

In the case of `CC(=O)Nc1cccc(O)c1`, the result was inactive.

As to `O=C(O)CCCCC1CCSS1` (stereo unspecified), the call was inactive.

Take `Nc1ccc(S(=O)(=O)c2ccc(N)cc2)cc1`: the outcome was inactive.

As to `CCCCCCCC(=O)OCC(COC(=O)CCCCCCC)OC(=O)CCCCCCC`, the call was inactive.

Consider `CC(=O)OCC(COC(C)=O)OC(C)=O`, for which the call was inactive.

With `Cc1cc(=O)[nH]c(=S)[nH]1`, the result was inactive.

Consider `C=CCNC(N)=S`, for which the call was inactive.

In the case of `O=C(c1ccccc1)C(O)c1ccccc1` (stereo unspecified), the compound was called inactive.

On to `O=C1C(c2[nH]c3ccccc3c2O)=Nc2ccccc21`, for which the call was inactive.

As to `CC(=O)Nc1ccccc1`, the call was inactive.

In the case of `CCCCOC(=O)c1ccc(N)cc1`, the call was inactive.

Take `CC(=O)Nc1ccc(C(=O)O)cc1`: the outcome was inactive.

Consider `COc1ccc(O)cc1`, for which the call was inactive.

For the compound `Cc1cc(C)nc(NS(=O)(=O)c2ccc(N)cc2)n1`, the outcome was inactive.
